An excerpt weighted towards active compounds, which were near 8.7% of everything screened.
JMJD2A Tudor – blocks the human JMJD2A Tudor domain; AlphaScreen JMJD2A-Tudor / H3K4me3 peptide binding; Potency, µM (top dose mostly 114 µM), inactives show at the top dose activity change, negative = inhibition, actives largely listed as inhibitors; 4.4% of 390,000 active; AID 504339; further: on the % scale 0 is the no-effect control and ±100 the full control effect; nearly all actives have a fitted effect of over 50% in size
BAZ2B block – inhibitors of human BAZ2B bromodomain; Q9UIF8; AlphaScreen BAZ2B-H3K14Ac peptide displacement; Potency, µM (titrated, usually from 114 µM), inactives show at the highest dose activity change, negative = inhibition, most hits filed as inhibitors; 4.4% of 360,000 active; AID 504333; further: on the % scale 0 is the no-effect control and ±100 the full control effect; nearly all actives have a fitted effect of over 60% in size
Target sequence (Q9UIF8 whole entry, looked up): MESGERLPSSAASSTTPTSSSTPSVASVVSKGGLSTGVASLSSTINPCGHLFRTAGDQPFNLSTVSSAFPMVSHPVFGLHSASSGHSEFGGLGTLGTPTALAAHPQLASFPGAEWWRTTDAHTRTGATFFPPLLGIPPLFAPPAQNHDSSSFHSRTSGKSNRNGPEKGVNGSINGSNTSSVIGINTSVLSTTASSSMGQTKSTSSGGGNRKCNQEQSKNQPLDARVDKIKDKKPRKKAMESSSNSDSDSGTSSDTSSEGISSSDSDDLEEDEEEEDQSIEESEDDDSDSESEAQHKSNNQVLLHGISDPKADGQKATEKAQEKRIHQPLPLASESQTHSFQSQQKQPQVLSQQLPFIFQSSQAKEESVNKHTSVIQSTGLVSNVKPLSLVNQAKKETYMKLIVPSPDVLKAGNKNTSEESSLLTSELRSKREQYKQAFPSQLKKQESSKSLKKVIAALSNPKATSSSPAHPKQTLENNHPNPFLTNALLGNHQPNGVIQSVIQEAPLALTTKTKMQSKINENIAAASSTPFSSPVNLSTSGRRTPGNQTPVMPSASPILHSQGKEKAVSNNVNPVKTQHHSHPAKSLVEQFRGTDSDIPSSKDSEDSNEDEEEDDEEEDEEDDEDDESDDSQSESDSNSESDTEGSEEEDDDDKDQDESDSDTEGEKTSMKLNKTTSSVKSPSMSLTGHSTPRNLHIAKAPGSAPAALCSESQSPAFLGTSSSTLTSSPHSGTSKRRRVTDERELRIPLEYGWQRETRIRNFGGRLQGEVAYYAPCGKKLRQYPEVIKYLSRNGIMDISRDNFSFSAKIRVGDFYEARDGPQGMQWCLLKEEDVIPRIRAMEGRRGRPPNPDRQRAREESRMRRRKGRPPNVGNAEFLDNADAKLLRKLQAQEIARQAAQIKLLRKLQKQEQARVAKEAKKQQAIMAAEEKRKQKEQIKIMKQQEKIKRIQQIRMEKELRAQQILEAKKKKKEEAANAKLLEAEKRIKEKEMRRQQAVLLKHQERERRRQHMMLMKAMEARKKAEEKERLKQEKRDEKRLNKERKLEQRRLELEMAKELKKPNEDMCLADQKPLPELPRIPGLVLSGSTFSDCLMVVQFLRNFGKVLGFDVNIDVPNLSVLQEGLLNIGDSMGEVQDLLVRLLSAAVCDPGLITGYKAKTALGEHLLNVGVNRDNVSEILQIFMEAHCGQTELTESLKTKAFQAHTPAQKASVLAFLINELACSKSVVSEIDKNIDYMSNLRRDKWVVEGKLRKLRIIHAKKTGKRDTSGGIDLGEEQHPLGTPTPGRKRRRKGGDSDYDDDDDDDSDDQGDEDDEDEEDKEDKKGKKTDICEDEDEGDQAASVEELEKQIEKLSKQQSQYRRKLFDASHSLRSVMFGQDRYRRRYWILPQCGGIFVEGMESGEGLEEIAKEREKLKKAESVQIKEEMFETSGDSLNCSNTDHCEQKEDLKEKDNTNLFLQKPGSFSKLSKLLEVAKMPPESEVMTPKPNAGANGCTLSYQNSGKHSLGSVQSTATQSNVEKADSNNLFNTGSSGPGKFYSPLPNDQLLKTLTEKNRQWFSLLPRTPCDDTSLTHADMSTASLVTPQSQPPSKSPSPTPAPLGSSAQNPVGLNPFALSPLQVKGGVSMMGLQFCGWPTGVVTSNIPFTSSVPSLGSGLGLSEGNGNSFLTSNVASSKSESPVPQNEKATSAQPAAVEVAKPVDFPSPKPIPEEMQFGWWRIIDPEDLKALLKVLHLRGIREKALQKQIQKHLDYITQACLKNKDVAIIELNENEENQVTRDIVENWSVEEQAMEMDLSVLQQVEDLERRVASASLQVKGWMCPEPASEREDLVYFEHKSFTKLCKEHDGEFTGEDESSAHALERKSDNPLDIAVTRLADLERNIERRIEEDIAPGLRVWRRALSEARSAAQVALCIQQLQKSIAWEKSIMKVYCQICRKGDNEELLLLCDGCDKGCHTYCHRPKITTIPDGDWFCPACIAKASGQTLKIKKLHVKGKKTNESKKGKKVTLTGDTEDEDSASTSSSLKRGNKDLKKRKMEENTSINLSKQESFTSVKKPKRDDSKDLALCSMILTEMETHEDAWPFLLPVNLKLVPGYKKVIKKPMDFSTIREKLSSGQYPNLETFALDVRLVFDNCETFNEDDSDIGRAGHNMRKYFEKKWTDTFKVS
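AlphaScreen displacement of biotin-H3(5-23)K14Ac peptide (50 nM final) from BAZ2B (50 nM final) in PBS pH 7.4, 0.01% Tween-20; complex preformed 30 min RT, then compounds (top 110 uM) 30 min RT, beads 20 min dark.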
Sfp PPTase inh – inhibitors of Bacillus subtilis Sfp phosphopantetheinyl transferase; AID 1490; Q9F4F7; 3.5% of 310,000 active; Potency, µM, for the others: largest response in the series, negative = inhibition, hits mostly inhibitors; Biochemical Sfp PPTase activity, qHTS;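 further: the enzyme is Sfp with the accession as filed and its product quenches rhodamine fluorescence; 0% = enzyme reaction without inhibitor and -100% = no enzyme wells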
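Fluorescence-quenching assay: 15 nM Sfp-PPTase preincubated 15 min at room temperature with compound, then 5 uM rhodamine-CoA and 12.5 uM BHQ-2-labelled YbbR peptide added. Fluorescence (ex 525/em 598 nm) read at start and after 30 min; difference gives rate.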
HP1b chromo inh – blocks HP1-beta chromodomain binding to methylated histone tails; 0.56% of 390,000 active; AlphaScreen HP1-beta / biotin-H3K9me3 peptide binding; P83916; Potency, µM (doses to about 114 µM), for inactives: at the highest dose activity change, negative = inhibition, usual class: inhibitors; AID 540317; further: nearly all actives have a fitted effect of over 70% in size
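Compound inhibition of the preformed complex between 50 nM HP1-beta and 50 nM biotinylated H3K9me3 peptide was read by AlphaScreen. Buffer was PBS pH 7.4 with 0.01% Tween-20. Incubations ran 30 min at room temperature, with 10 ug/mL donor/acceptor beads.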
G9a inh – G9a (human) methyltransferase inhibition; Q96KQ7; G9a H3K9 monomethylation, AlphaScreen, 2 h; Potency, µM (series often up to 102 µM), for inactives: top-dose activity, negative = inhibition, usual class: inhibitors; 8.8% of 350,000 active; further: on the % scale 0 is the no-effect control and ±100 the full control effect; nearly all actives have a fitted effect of over 75% in size
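Signal arises when biotinylated H3K9 peptide, once monomethylated, bridges streptavidin donor and antibody-captured acceptor beads. Enzyme at 20 nM was preincubated 15 min with test compounds; peptide 500 nM and SAM 20 uM then reacted for 2 h.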
ALOX12 inh – inhibitors of human 12S-lipoxygenase ALOX12. P18054. purified 12hLO, xylenol orange hydroperoxide absorbance. 1.1% of 580,000 active. Potency, µM (highest dose often 108 µM), for the others: top-dose activity change, negative = inhibition, usual class: inhibitors; further: on the % scale 0 is the no-effect control and ±100 the full control effect
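Purified human 12hLO (150 nM final) in 25 mM Hepes, 0.01% Triton X-100, pH 7.0 was preincubated 15 min at room temperature with compound. Then 40 uM arachidonic acid was added, 30 min. Hydroperoxide was read by Fe-XO absorbance ratio 573/405 nm.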
* = called active by the depositor; u = inconclusive; x = no result given; [ ] = dose if it differs, or a comment. The call rests on the fitted dose curve; in most records, active means well fitted curve in the direction sought with a large enough effect; inconclusive means small, poorly fitted or top-dose-only effect, or another doubt; inactive means no such curve, though single readings can be large; an effect the other way counts as inactive or inconclusive. Potency means the concentration at half of the fitted maximal effect.

SMILES | JMJD2A Tudor | BAZ2B block | Sfp PPTase inh | HP1b chromo inh | G9a inh | ALOX12 inh
COc1cccc(N2C(=O)NC(=NC3CCCCC3)C23CCCN(C(=O)c2ccc(C(F)(F)F)cc2)C3)c1 (stereo not drawn) | x | x | x | x | x | 0%[6.33 µM]
O=C(Cc1ccc2c(c1)CCCC2)Nc1ccc2ccccc2c1 | -12% | -4% | -11% | u | 7.1µM* | -23%
CC(=O)C1=C(O)C(=O)N(CCCO)C1c1ccccc1 (stereo not drawn) | u | u | 71µM* | 5% | u | -14%
Cc1ccc(/C=C/C(=O)Nc2ccc([N+](=O)[O-])cc2)o1 | -8% | 50µM* | 14µM* | 14% | 28µM* | 6.3µM*
C#CCSc1nc2sc3c(c2c(=O)n1-c1cccc(OC)c1)CCN(C(C)=O)C3 | 89µM* | u | x | -3% | u | -19%
O=C(CCl)NCCNC(=O)c1cc(OCC(F)(F)F)ccc1OCC(F)(F)F | -18%[11.4 µM] | -14% | 20% | 30% | -39% | -17%
COc1ccccc1NC(=O)NCc1ccc(C)n1C | -13% | -25% | 2% | 7% | 10%[12.7 µM] | 21%
CCN(C1CCOCC1)C1CN(C(=O)C2CCOC2)C1 (stereo not drawn) | x | x | x | x | x | 7%
Cc1ccc(NC(=O)Cn2cc(C#N)c3ccccc32)cc1 | x | x | x | x | x | -8%
O=c1cc(-c2ccccc2)cc(-c2ccccc2)n1O | 50µM* | 35µM* | x | 7% | 15%[12.7 µM] | u
Cc1ccccc1NC(=O)CN1C(=O)S/C(=C/c2cccnc2)C1=O | -17% | 0% | -11% | 41% | -23% | -9%
CCCCNC1c2ccccc2C(=O)N1Cc1ccccc1 (stereo not drawn) | -4% | -4% | -6% | 18% | 2% | 40µM*
CCOCCOC(=O)c1nc2ccccc2nc1Nc1cc(C)cc(C)c1 | x | x | x | x | x | 7.1µM*
N#CC1=C(N)Oc2c(O)cc3ccccc3c2C1c1ccsc1 (stereo not drawn) | u | u | -8% | -19% | 4%[59 µM] | 45µM*
COCCn1ncc(N2CCCC(CC(=O)Nc3cc(C)ccc3OC)C2)cc1=O (stereo not drawn) | x | x | x | x | x | -4%
COc1ccc(C(=O)Nc2ccc3c(c2)CN(Cc2cccc(OC)c2OC)C(=O)CO3)cc1OC | x | x | x | x | x | -3%
CCCn1nc(C(=O)NCC)c2ccccc2c1=O | x | x | x | x | x | 5%
CCOC(=O)Nc1ccc(C)cc1NC(=O)OCC | -1% | 0%[57.1 µM] | 17% | 39% | 44% | -1%
CS(=O)(=O)N(Cc1cccc(CN(C(C(=O)O)c2ccccc2)S(C)(=O)=O)c1)C(C(=O)O)c1ccccc1 (stereo not drawn) | -31% | u | u | 36% | 32µM* | -49%
CC1C(=O)N(Cc2cn(Cc3ccco3)nn2)CCS(=O)(=O)N1Cc1ccc(-c2ccc(Cl)c(Cl)c2)cc1 (stereo not drawn) | x | x | x | x | x | -41%
CC1CCC/C(=C\Nc2ccc(O)cc2)C1=O (stereo not drawn) | 79µM* | x | 45µM* | 6% | u | u
CC(C)NC(=O)c1nc(-c2ccccc2)c2ccccn12 | x | x | x | x | x | 51%[176 µM]
CN1CCN(CCCCOc2ccc(F)cc2)CC1 | 14%[57.1 µM] | -2% | -4% | 43% | -31% | 9%
Cc1ccc(C(=O)N2CCN(c3cc(Cl)ccc3C)CC2)s1 | x | x | x | x | x | 4%
c1cc(CNc2ccc3c(c2)OCO3)ccn1 | u | u | u | -54% | 35µM* | -20%
CC(C)(C)c1cc(C(=S)N2CCCC2)cc(C(C)(C)C)c1O | u | u | 40µM* | -22% | x | u
O=C(/C=C/c1ccc(Cl)cc1)NC(=S)Nc1ccc(C(=O)O)cc1 | 22µM* | 50µM* | -6% | u | u | u
Cc1cccc(N=NC(=S)NNc2cccc(C)c2)c1 | 25µM* | x | x | 45µM* | x | u
COc1ccc(C(=O)/C=C/C(=O)N(CC(=O)NC2CCCCC2)Cc2ccc(F)cc2)c(O)c1 | -21% | -13% | 8.9µM* | 24% | x | u
COC(=O)c1ccccc1NC(=S)NC(=O)COc1ccccc1 | -7% | -2% | -10% | 8% | u | 0%

Source: PubChem
